# From PubChem BioAssay
# The list is not random: actives were taken first. Their share in the collection is about 9.9%.
# JMJD2E inh – qHTS Assay for Inhibitors of Human Jumonji Domain Containing 2E (JMJD2E). JMJD2E catalytic domain, FDH-coupled NADH fluorescence (FDH is formaldehyde dehydrogenase). Lysine-specific demethylase 4E (Homo sapiens), B2RXH2. AID 2147, 2009. 230,000 compounds, 1.6% hits. Potency, µM (doses to about 57.1 µM), without a hit: at the top dose activity change, negative = inhibition, hits mostly inhibitors;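 also: 0% = wells with enzyme and -100% = buffer wells without enzyme; nearly all actives have a fitted effect of over 50% in size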
# Target sequence (B2RXH2 1-337 limits assumed): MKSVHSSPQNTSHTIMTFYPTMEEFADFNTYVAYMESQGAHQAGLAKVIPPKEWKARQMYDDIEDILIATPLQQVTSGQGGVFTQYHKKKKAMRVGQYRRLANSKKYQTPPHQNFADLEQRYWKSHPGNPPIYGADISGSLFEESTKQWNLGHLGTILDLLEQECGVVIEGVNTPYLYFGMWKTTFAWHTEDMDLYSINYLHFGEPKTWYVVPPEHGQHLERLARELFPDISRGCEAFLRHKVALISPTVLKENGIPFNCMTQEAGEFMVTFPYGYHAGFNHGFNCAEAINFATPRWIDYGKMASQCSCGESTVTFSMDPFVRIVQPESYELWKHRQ
# HPGD block – qHTS Assay for Inhibitors of HPGD (15-Hydroxyprostaglandin Dehydrogenase) | 15-hydroxyprostaglandin dehydrogenase [NAD(+)] (Homo sapiens), P15428 | 150,000 compounds, 4.3% hits | Potency, µM, for inactives: top-dose activity change, negative = inhibition, actives largely listed as inhibitors | purified HPGD, NADH fluorescence kinetic, PGE2 substrate
# Target sequence (P15428 whole entry, looked up): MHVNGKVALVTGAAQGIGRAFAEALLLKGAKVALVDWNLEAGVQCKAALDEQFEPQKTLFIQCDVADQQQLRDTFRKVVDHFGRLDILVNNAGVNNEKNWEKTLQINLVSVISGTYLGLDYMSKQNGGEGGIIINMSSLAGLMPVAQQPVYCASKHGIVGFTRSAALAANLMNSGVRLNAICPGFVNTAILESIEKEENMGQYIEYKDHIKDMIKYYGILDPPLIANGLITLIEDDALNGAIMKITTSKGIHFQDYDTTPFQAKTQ
#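 NADH formation kinetics: reaction with 30 uM PGE2 and 1 mM NAD+ (final), 20 nM enzyme, Tris-HCl pH 8 with Tween 20, after 15 min compound preincubation at room temperature. Fluorescence change, last versus first of five reads.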
# Tau fluor counter – Counterscreen qHTS for Inhibitors of Tau Fibril Formation, Fluorescence Polarization. tau K18 P301L Alexa594 fluorescence, heparin fibrillization. Potency, µM (titrated, usually from 57.7 µM), without a hit: at the top dose activity change, negative = decrease. 280,000 compounds, 0.93% hits. AID 1463, 2008; active = well fitted curve in the direction sought with a large enough effect; inconclusive = small, poorly fitted or top-dose-only effect, or another doubt; inactive = no such curve, though single readings can be large; an effect the other way counts as inactive or inconclusive; also: nearly all actives have a fitted effect of over 55% in size
#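 Human K18 P301L tau (15 uM unlabeled plus 0.24 uM Alexa 594-labeled, final) in 100 mM sodium acetate pH 7 was mixed with compound and 20 uM heparin and incubated 6 hr at 37 C.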
# ALDH1A1 inh – qHTS Assay for Inhibitors of Aldehyde Dehydrogenase 1 (ALDH1A1). Aldehyde dehydrogenase 1A1 (Homo sapiens), P00352. Purified ALDH1A1, NADH fluorescence, propionaldehyde substrate. Potency, µM (series often up to 75.3 µM), without a hit: at the highest dose activity, negative = inhibition, actives largely listed as inhibitors. 220,000 compounds, 7.3% hits;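 also: plate controls were no enzyme wells and a reference inhibitor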
# Tau ThT inhib – qHTS for Inhibitors of Tau Fibril Formation, Thioflavin T Binding; Microtubule-associated protein tau (Homo sapiens), P10636; recombinant tau K18 P301L (four-repeat tau fragment), heparin-induced fibrillization, ThT fluorescence; Potency, µM (highest dose often 57.4 µM), for the others: top-dose activity, negative = inhibition, usual class: inhibitors; 270,000 compounds, 2.1% hits; AID 1460, 2008; active = well fitted curve in the direction sought with a large enough effect; inconclusive = small, poorly fitted or top-dose-only effect, or another doubt; inactive = no such curve, though single readings can be large; an effect the other way counts as inactive or inconclusive; also: nearly all actives have a fitted effect of over 55% in size
# Target sequence (P10636 561-689 P618L limits assumed): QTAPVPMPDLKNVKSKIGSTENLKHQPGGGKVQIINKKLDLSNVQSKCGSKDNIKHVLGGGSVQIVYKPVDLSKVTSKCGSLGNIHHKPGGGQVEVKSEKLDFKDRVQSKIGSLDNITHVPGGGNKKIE
#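 Aggregation was driven by heparin (20 uM final) acting on recombinant tau […] bearing P301L in 100 mM sodium acetate pH 7; fibrils were detected with Thioflavin T.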
# Tau FP inhib – qHTS for Inhibitors of Tau Fibril Formation, Fluorescence Polarization; Microtubule-associated protein tau (Homo sapiens), P10636; K18 P301L tau heparin fibrillization, Alexa594 FP, 6 h; Potency, µM (titrated, usually from 57.7 µM), for inactives: at the highest dose activity, negative = inhibition, most hits filed as inhibitors; 280,000 compounds, 0.39% hits; active = well fitted curve in the direction sought with a large enough effect; inconclusive = small, poorly fitted or top-dose-only effect, or another doubt; inactive = no such curve, though single readings can be large; an effect the other way counts as inactive or inconclusive; also: nearly all actives have a fitted effect of over 55% in size
#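 Human tau K18 […] P301L fragment, 15 uM unlabeled plus 0.24 uM Alexa 594-labeled tau (final), with compound and 20 uM heparin in 100 mM sodium acetate pH 7; 6 hr at 37 C, then Alexa 594 FP read.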
# Active calls of the source: *; ? = inconclusive; nt = no result given; [ ] = another dose, or the depositor's remark. Unless noted, calls follow the shape of the dose curve; as a rule, active = well fitted inhibition curve with a large enough effect (not every such curve was filed as active); inconclusive = small, poorly fitted or top-dose-only effect, or another doubt; inactive = no such curve, though single readings can be large or run the other way. Unless noted, % is scaled to controls: 0 for no effect and ±100 for the full control effect; potency is read from the fitted curve at half-maximal effect.
SMILES,JMJD2E inh,HPGD block,Tau fluor counter,ALDH1A1 inh,Tau ThT inhib,Tau FP inhib
CCOC(=O)NC(=O)/C(C#N)=C(/C)N(C)C,-2.8%,nt,-1.4%,?,-4.6%,2.1%
CCOc1ccc(C2=C(C(=O)CC)Sc3nncn3N2C(=O)CC)cc1,nt,nt,-28.6%,nt,3.16µM*,-13.5%
CC(=O)c1cccc(NC(=S)NC(=O)c2ccccc2)c1,-9.2%,?,-7.0%,?,-7.4%,-8.7%
CCN1CCN(Cc2c(O)ccc3oc(C)c(C(=O)Nc4ccc(OC)c(Cl)c4)c23)CC1,nt,nt,-15.3%,nt,-9.3%,7.8%
O=C(CCc1nc2ccccc2s1)NCc1ccccc1F,4.6%,nt,-9.9%,?,?,3.8%
COc1ccc(/C=C(\C#N)C(=O)OCC(=O)Nc2ccc(C(C)(C)C)cc2)cc1,3.0%,?,-24.0%,22.4µM*,-12.6%,?
COc1ccccc1/C=C\C=N\n1c(-c2ccc(Cl)cc2)n[nH]c1=S,?,12.6µM*,-10.0%,35.5µM*,7.1%,-11.9%
CCOc1cc(CNc2ccc(O)cc2)ccc1OCc1ccc(Cl)cc1,nt,nt,14.1µM*[quencher],nt,15.8µM*,-7.9%
COc1ccc(S(=O)(=O)Nc2ccc(S(=O)(=O)N3CCOCC3)cc2)cc1,1.1%,-4.2%,-10.4%,4.47µM*,-6.3%,-6.0%
O=C(C1CCC(CNc2c(N3CCOCC3)c(=O)c2=O)CC1)N1CCN(c2ccccc2)CC1 (stereo not given),8.7%,-18.0%,-7.2%,4.4%,-11.4%,-7.0%
[O-]/[N+](=C\c1ccc(OC(F)F)cc1)c1ccccc1,-5.4%,-23.8%,-12.1%,7.94µM*,?,-16.7%
COc1ccc(OC)c(-n2c(CN3CCC(C(N)=O)CC3)nc3ccccc3c2=O)c1,3.7%,-8.1%,7.7%,20µM*,11.6%,-0.9%
COc1ccc(NS(=O)(=O)c2ccc(NC(=S)NC(=O)/C=C/c3ccccc3)cc2)nn1,-4.0%,-14.9%,-13.2%,?,?,-8.8%
O=C(NCCc1csc2nc(-c3ccccc3F)nn12)C(=O)Nc1cc(F)ccc1F,nt,nt,-6.5%,nt,3.6%,-6.3%
COc1cccc(C(=O)N2CCOCC2)c1OC,-0.5%,nt,4.0%,1.5%,5.7%,3.8%
Cc1ccc(NC(=O)c2ccc(S(=O)(=O)N3CCC(C)CC3)cc2)cc1,-4.3%,-13.5%,-5.8%,-1.9%,-2.0%,-15.8%
N=C1S/C(=C\c2ccco2)C(=O)N1c1nccs1,-9.1%,nt,-22.3%,10µM*,15.8µM*,-2.2%
Clc1ccsc1-c1csc(-c2cccnc2)n1,-9.6%,?,-23.4%,-5.3%,-26.3%,-5.7%
S=C(NCc1ccccc1)Nc1cccc(Cl)c1,-3.5%,14.1µM*,-20.3%,5.5%,-2.8%,-0.4%
COC(=O)c1ccccc1NC(=O)CSc1n[nH]c(-c2cccnc2)n1,2.5%,nt,-0.5%,14.8%,4.8%,0.0%
O=C(N/N=C/c1ccncc1)c1cc([N+](=O)[O-])cc([N+](=O)[O-])c1O,-24.8%,28.2µM*,-9.4%,?,?,10.7%
CC1=C(C(=O)OC2CCCC2)C(c2cccc(Cl)c2Cl)CC(=O)N1 (stereo not given),nt,nt,-17.6%,nt,-7.0%,-2.2%
CCC1Sc2ccccc2N(CC(=O)NCc2ccc(C)cc2)C1=O (stereo not given),nt,nt,-14.3%,nt,-1.1%,-4.7%
C/C(=N\NC(=O)c1ccc(O)cc1)c1ccc2c(c1)Nc1ccccc1S2,1.2%,-15.8%,11.2µM*[quencher],-5.3%,4.47µM*,-8.4%
O=C(c1c(Cl)cccc1Cl)N1CCCCCC1,-3.4%,28.2µM*,4.6%,3.1%,-4.0%,2.1%
SMILES,JMJD2E inh,HPGD block,Tau fluor counter,ALDH1A1 inh,Tau ThT inhib,Tau FP inhib
O=C(NNc1cc(Cl)ccc1Cl)c1cccs1,-5.6%,nt,6.9%,1.89µM*,11.7%,-1.9%
O=C(O)c1ccc2c(c1)C(=O)N(Cc1ccc3c(c1)OCO3)C2=O,-0.2%,4.47µM*,-2.4%,-17.3%,3.6%,-1.7%
COc1cccc(-c2nc(SCC(=O)NCC3CCCO3)c(-c3ccc(C)cc3)[nH]2)c1 (stereo not given),nt,nt,?,nt,-9.0%,12.6%
Cc1ccc(C(=O)NCC(=O)OCc2cc(=O)n3c(C)csc3n2)cc1,nt,nt,-6.8%,nt,-15.1%,-5.1%
Cc1ccccc1OC(=O)n1c(=S)oc2cc(Cl)ccc21,28.2µM*,?,-0.6%,7.08µM*,4.3%,5.6%
CC(C)NC(=O)c1ccc2c(=O)n(C3CCCC3)c(=S)[nH]c2c1,-4.1%,-4.6%,-3.0%,0.447µM*,3.1%,-19.0%
CCN1CCN(CC(O)COCC2COc3ccccc3O2)CC1 (stereo not given),-18.9%,nt,-5.3%,28.2µM*,-0.3%,0.4%
Cn1c(=O)c2[nH]c(COCc3nc4c([nH]3)c(=O)n(C)c(=O)n4C)nc2n(C)c1=O,nt,-5.2%,nt,10.1%[13.5 µM],nt,nt
Cc1ccc2nc3cc([N+](=O)[O-])cc([N+](=O)[O-])c3cc2c1,4.9%,nt,?,7.3%,3.16µM*,?
COc1cccc(CN2CCNC(=O)C2CC(=O)NCCn2cccn2)c1OC (stereo not given),?,nt,6.4%,2.4%,-10.5%,3.1%
CCCn1nc([N+](=O)[O-])c(C(C#N)c2nc3ccccc3s2)c(Cl)c1=O (stereo not given),-8.1%,-17.5%,5.01µM*[quencher],?,3.98µM*,17.8µM*
Cn1c(Sc2ccc(C(=O)O)cc2[N+](=O)[O-])nnc1-c1ccccc1,-7.0%,nt,6.5%,7.4%,2.9%,3.5%
CCc1ccc(S(=O)(=O)c2cn(C)c3ccc(C)cc3c2=O)cc1,nt,nt,-15.4%,nt,-4.8%,-0.5%
O=C1NC(c2ccc(Cl)c([N+](=O)[O-])c2)Nc2ccccc21 (stereo not given),2.8%,nt,-11.9%,2.0%,-16.0%,-6.5%
N#CCc1ccc(C(=O)c2ccccc2)s1,-6.4%,28.2µM*,?,?,?,6.6%
Cc1cc(C)cc(N2C(=O)CC(Sc3ncn[nH]3)C2=O)c1 (stereo not given),1.26µM*,nt,-7.8%,2µM*,?,2.2%
Cn1c(=O)c(=O)n(C)c2cc(S(=O)(=O)Nc3ccc(Cl)c(C(F)(F)F)c3)ccc21,nt,nt,-26.0%,nt,-15.2%,?
COC(=O)c1ccc([C@@H]2Nc3c(OC)ccc(C)c3[C@@H]3C=CC[C@@H]32)cc1,nt,nt,?,nt,12.6µM*,?
CCCOc1ccc(N2C(=O)CC(SCCN)C2=O)cc1 (stereo not given),-4.2%,-13.1%,6.4%,0.224µM*,1.9%,1.0%
C[N+]1(CCC(=O)c2ccco2)CC2CCC(CC2)C1 (stereo not given),nt,-0.4%,nt,4.9%[13.5 µM],nt,nt
